High-throughput results as filed in PubChem.
Compounds with a hit are over-represented: about 2.9% of the library has one in this group of screens.
SNCA expr inhib – Primary qHTS assay for inhibitors of alpha-synuclein gene (SNCA) expression. HEK-293 SNCA-luciferase knock-in, luminescence, 24 h. Potency, µM (series often up to 57.2 µM), most hits filed as inhibitors. actives 0.17% (n = 140,000); also: nearly all actives have a fitted effect of over 45% in size
SNCA viab count – GF-AFC viability counterscreen for inhibitors of alpha-synuclein gene (SNCA) expression; HEK-293-SNCA-luc viability, GF-AFC fluorescence, 24 h; Potency, µM (series often up to 57.1 µM), usual class: cytotoxic; actives 0.12% (n = 150,000); AID 1671193, 2021; also: nearly all actives have a fitted effect of over 30% in size
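HEK-293-SNCA-luc cells (1500/well) plated 24 h, then exposed 24 h to a dilution series; GF-AFC added 30 min at 37C, fluorescence 405/540 nm; normalised to medium-only and DMSO wells, Hill fit.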
KDM5B inh – Primary screen for KDM5B Histone Demethylases FDH-coupled qHTS; KDM5B demethylase, FDH-coupled NADH fluorescence (FDH is formaldehyde dehydrogenase); Lysine-specific demethylase 5B (Homo sapiens), Q9UGL1; Potency, µM (top dose mostly 57.7 µM), usual class: inhibitors; actives 2.6% (n = 220,000); AID 1347165, 2019; also: nearly all actives have a fitted effect of over 70% in size
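Inhibition is measured as reduced NADH fluorescence generation from FDH coupling to formaldehyde release. Truncated KDM5BΔAP at 200 nM final acts on H3K4me3 peptide (12.5 µM in substrate mix) in pH 7.5 HEPES buffer with Tween-20, 30 min, room temperature.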
IP6K1 inh – Primary qHTS assay for small molecule inhibitors of Inositol hexaphosphate kinase 1 (IP6K1); IP6K1 kinase, ADP-Glo luminescence, 2 h; active compounds read low; activity change, % (series mostly up to about 58 µM); actives 0.81% (n = 140,000); AID 1645851, 2021; in the data active = activity change below about -25%
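ADP-Glo luminescence measures ADP made by human IP6K1 during a 2 h RT reaction with ATP/IP6 (mix at 1.3 mM/130 uM); top library doses 57.5 and 19.1 uM final.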
Of the large screens only hits and unclear results are named; the others gave an inactive call. Unless noted, calls follow the shape of the dose curve; as a rule, active = well fitted curve in the direction sought with a large enough effect; inconclusive = small, poorly fitted or top-dose-only effect, or another doubt; inactive = no such curve, though single readings can be large; an effect the other way counts as inactive or inconclusive.

c1ccc(Nc2cc3c(cn2)NCCN(Cc2ccsc2)C3)cc1	KDM5B inh 35µM
O=c1cc(-c2ccccn2)oc2c(-c3cn[nH]c3)nccc12	SNCA expr inhib inconclusive, KDM5B inh inconclusive
Cc1ccc(-c2nc(CNC(=O)C(C)CN)[nH]c2-c2ccccn2)cc1 (centres undefined)	none
COc1ccc(S(=O)(=O)NCC2CCC(C(=O)NCC(=O)NCc3cccnc3)CC2)cc1 (centres undefined)	none (no result: SNCA expr inhib, SNCA viab count, IP6K1 inh)
CN(C)CC(=O)Nc1ccc(OC2CCN(C)CC2)nc1	none
Cc1ccccc1C(=O)N1C2CCCC1CC(=O)C2	none
O=C(NC1CCCC1)c1cc(C2CC2)nc2onc(C3CCNC3)c12 (centres undefined)	KDM5B inh inconclusive
Cc1nnc([C@@H]2CC(F)(F)CN2C(=O)c2ccoc2C)o1	none
O=C(NC1CCCCC1)N1CCC(Cc2nncn2CC2CC2)CC1	none
CC(=O)NCC(=O)N1Cc2ccccc2CC2(CCCCN2CC2CCNC2)C1 (centres undefined)	KDM5B inh 2.8µM
Cn1ncc2c(N)nc(NC3CC(c4cc(=O)[nH]c(C5CC5)n4)C3)nc21 (centres undefined)	KDM5B inh 20µM
O=C(Nc1ccc(Cl)nc1)c1cc2cccnn2n1	KDM5B inh 35.5µM
CN(C)[C@@H]1CN(Cc2ccc(C#N)cc2)CC[C@@H]1CNC(=O)C1CC1	none
CCCc1nc(C(=O)NCc2nc(C)cc(C(F)(F)F)n2)cs1	none
CCc1noc(-c2ccn3c(CNC(=O)C4CCCCC4)nnc3c2)n1	KDM5B inh 28µM
Cc1noc(-c2cccn3c(CNC(=O)c4cccc(N(C)C)c4)nnc23)n1	KDM5B inh inconclusive
CCc1ccc(NC(=O)CN(c2cc(C)cc(C)c2)S(=O)(=O)c2c(C)[nH]c(=O)[nH]c2=O)cc1	none
O=C1[C@@H]2C[C@@H](CN2Cc2ccnc3ccccc23)Oc2ccccc2N1CC1CC1	KDM5B inh 35µM
Cc1cc(-c2cc3c(cn2)CN(Cc2ccccn2)CCN3)ccn1	KDM5B inh inconclusive
COc1cccc(NC(=O)c2ccc3c(c2)NC(C)(COc2ccc4[nH]ccc4c2)CO3)c1 (centres undefined)	SNCA expr inhib inconclusive, KDM5B inh 32µM
CCN(C(=O)CC1COc2ccc(C(=O)N(C)C)cc2N1C)C1CC1 (centres undefined)	none
O=C(c1ccc(-c2ccc(N3CCCCC3)nc2)cc1)N1CCCC1	KDM5B inh 28µM
O=C(c1cc(C2CC2)nc2onc(C3CCCNC3)c12)N1CCC(F)CC1 (centres undefined)	none
O=C(c1cccc(F)c1)N1CCC2(CC1)N=C(c1ccc(Cl)cc1)NO2	KDM5B inh 20µM
Cc1cc(N2CCCCC2)nc2ccccc12	none (no result: SNCA expr inhib, KDM5B inh)
O=C(CCc1cc(Cl)no1)N1CCc2nc3cc(-c4ccccc4)[nH]n3c(=O)c2C1	SNCA expr inhib inconclusive, KDM5B inh 7.9µM
COc1cc(F)cc(-c2cccc(COc3cnc4c(ccn4CC(=O)O)c3)c2)c1	KDM5B inh 35µM
Cc1noc(C)c1-c1cc2c(cc(C)n2CCN(C)C)c(-c2ccsc2)n1	KDM5B inh 32µM
Cc1nnn2c(C(=O)Nc3ccc(F)cc3)cccc12	KDM5B inh inconclusive
Cn1ncc(N2CCC(CNC(=O)c3cccc4ccnn34)C2)cc1=O (centres undefined)	KDM5B inh 28µM
COC(=O)c1c(C)[nH]c(C(=O)C(C)OC(=O)C23CC4CC(CC(C4)C2)C3)c1C (centres undefined)	none (no result: SNCA expr inhib, SNCA viab count, IP6K1 inh)
COCCNC(=O)c1ccc2c(c1)N(C)C(CC(=O)NC(C)(C)CO)CO2 (centres undefined)	KDM5B inh 32µM
Cc1ccc2cccc(NC(=O)COc3ccc(Cl)c(C)c3)c2n1	none (no result: SNCA expr inhib, SNCA viab count, IP6K1 inh)
COC(=O)[C@@H]1Cc2c([nH]c3ccccc23)[C@H]2C[C@@H](NCc3cccnc3)C[C@@H](c3ccc(F)c(F)c3)N21	KDM5B inh 25µM
O=C(NCc1ccc(F)cc1F)c1cc2n(n1)CC(c1ccc3c(c1)OCO3)OC2 (centres undefined)	KDM5B inh 28.2µM
Cc1ccc(F)cc1S(=O)(=O)N[C@@H]1CCN(Cc2ccc(OC(C)C)cc2)C1	SNCA viab count 9.47µM (no result: SNCA expr inhib, KDM5B inh)
O=C(NCc1ccnc2[nH]ccc12)c1cccc(Cl)c1	KDM5B inh 35µM
C=CCNC(=O)c1ccc2cc[nH]c2n1	KDM5B inh 45µM
Cc1ccc(-c2nc(-c3cccs3)c(-c3cccs3)[nH]2)cc1	KDM5B inh inconclusive
CC1CCN(C(=O)CCC[C@H]2NC[C@@H]3C[C@H]2CN(Cc2ccccc2)C3)CC1	KDM5B inh 7.9µM
O=C(c1cc(C2CC2)nc2onc(C3CCNCC3)c12)N1CCOCC1	KDM5B inh 56µM
Cc1noc(-c2ccc(OC(F)(F)F)cc2)c1C(=O)NCCC(c1ccccc1)c1ccccc1	KDM5B inh inconclusive
COc1ccc(Nc2cc3c(cn2)NCCN(Cc2ccccc2)C3)cc1	SNCA expr inhib inconclusive, SNCA viab count inconclusive, KDM5B inh inconclusive
COc1ccc(CN2CCNc3cc(Nc4cccnc4)ncc3C2)cc1O	none
CN1CCC(NC(=O)C2(C)CN(Cc3ccccc3)Cc3ccc(Nc4ccccc4)nc32)CC1 (centres undefined)	KDM5B inh inconclusive
Cc1nn(CC(=O)NCc2cccnc2)c(=O)c2nc(-c3ccccc3)sc12	KDM5B inh 28µM
COc1cc(C(=O)NCc2nc3ccccc3n2C)cc(OC)c1OC	none (no result: SNCA expr inhib, SNCA viab count, IP6K1 inh)
COc1nc2nc(CC3CC3)n(C)c2cc1-c1ccncc1	KDM5B inh inconclusive
Cc1cccc(NC(=O)CN2C(=O)C(c3ccccc3)=NC23CCCC3)c1C	SNCA expr inhib 16µM
O=C(NCc1ccc(F)cc1)c1nc(-c2cccc(C(F)(F)F)c2)c2ccccn12	none
CN(CCO)C[C@@H]1CN(C(=O)c2nc3ccccc3[nH]c2=O)C[C@@H]1CO	SNCA expr inhib inconclusive, KDM5B inh 28µM
COC(=O)[C@@H]1Cc2c([nH]c3ccccc23)[C@H]2C[C@@H](NC3CC3)C[C@@H](c3ccc(F)cc3)N21	SNCA expr inhib 28µM, SNCA viab count inconclusive
C=CCNC(=O)CCc1c(C)nn(-c2ccccc2C)c1Oc1ccccc1	SNCA expr inhib inconclusive
CCOC(=O)c1c(C)[nH]c(C)c1S(=O)(=O)N(C)CC(=O)Nc1cc(Cl)ccc1OC	IP6K1 inh -28
Cn1ccc(C(=O)NCc2nnc3n2C(C(=O)NCC2CC2)CC3)n1 (centres undefined)	KDM5B inh 100µM
CN(Cc1ccc(F)cc1)c1ccc2ncc(Nc3ccncc3)n2n1	KDM5B inh inconclusive
CCCN(CC1CC1)C(=O)C1CCCN(Cc2ccncc2)CCC(=O)NCC1 (centres undefined)	KDM5B inh inconclusive
COc1ccccc1-c1nc(C(=O)N2CCOCC2)n2ccccc12	KDM5B inh 89µM
